# PubChem BioAssay (EPA / NIEHS)
# Several values for one entry are separate records, joined by “and”; a condition that tells them apart may be missing. Equal entries are not always repeated. Results filed as inconclusive are left out. Some structures have more than one record in an assay (separate samples or runs), and their calls can disagree. Activity calls are given as the source filed them. How the source made its calls: active means hit-call score of the fitted dose curve at least 0.9, where 1 is the maximum; inconclusive means response in the unintended direction; inactive means score below 0.9.
# Assay: CCTE_Shafer_MEA_dev_LDH: CCTE's Lactate Dehydrogenase Assay for Cytotoxicity in the Neural Network Formation Assay, Shafer Lab (AID 2284068);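 further: exposure for twelve days from plating with re-dosing on DIV 5 and 9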
# Protocol: CCTE_Shafer_MEA_dev assay is conducted using Axion Biosystems 48 well microelectrode array (MEA) plates and Maestro recording system. Each well of the MEA plate contains a grid of 16 microelectrodes embedded in the culture surface. Electrically active cells, such as neurons, can be cultured over the electrodes, and electrical activity in these cells can be recorded extracellularly. The spontaneous firing of neurons is captured from each electrode on a microsecond timescale providing both temporally and spatially precise data. […] The CCTE_Shafer_MEA_dev assay uses primary cultures of rat cortical neurons. Recordings are made on days post-plating 5, 7, 9 and 12. As these cultures mature over time, neural networks develop functional activity and form cohesive networks in which electrical activity can be highly coordinated. CCTE_Shafer_MEA_dev_LDH is 1 of 19 assay components of the CCTE_Shafer_MEA_dev assay. It measures the lactate dehydrogenase enzyme activity using spectrophotometry.Data from the assay component CCTE_Shafer_MEA_dev_LDH was analyzed into 1 assay endpoint. This assay endpoint, CCTE_Shafer_MEA_dev_LDH, was analyzed in the positive analysis fitting direction relative to DMSO as the negative control and baseline of activity. Using a type of viability reporter, loss-of-signal activity can be used to understand cell viability.
# On the day prior to culture, each well was coated thoroughly with 150 uL of 0.05% polyethyleneimine (PEI, Sigma Cat P3143) in 50 mM HEPES (Sigma Cat H7523) at a pH of 8. The plate was incubated at 37C for one hour. PEI was rinsed out with 500 uL of sterile water three times. Plates were stored at 4C until the day of culture. This culture was plated at a seeding density of 1.5 x 10^5 cells/well on a 48-well MEA plate, prepared as described above. Cells were administered via a 25 uL media/laminin ([…]; Sigma Cat L2020-1MG) drop directly onto the microelectrode array, as adding the cells with the laminin results in better attachment than pre-coating with laminin. After 2 hours, an additional 475 uL of cortical media was added and the cells returned to the incubator. Exposure starts at day 0 of plating and is continued over twelve days of network development until the experiment is terminated. Cells are fed with fresh medium on DIV 5 and 9, following the recordings on those days. The entire volume of media in the well is exchanged and any vehicle or compound treatment is renewed. Complete details are found in OP-NHEERL/ISTD/SBB/TJS/2015-03-r0 (available on request, email shafer.tim@epa.gov). Measurement of the electrical activity is non-invasive, and recordings can be made from the same plate over multiple different days of the culture. In cortical neurons, this allows for the measurement of extracellular action potentials over the period during which networks form in the MEA plate.
SMILES,outcome,AC50
O=S(=O)(O)C(F)(F)C(F)(F)C(F)(F)C(F)(F)C(F)(F)C(F)(F)C(F)(F)C(F)(F)F,inactive,16.4 µM (active)
O=C(O)COc1ccc(Cl)cc1Cl,,15 µM (active)
COP(=O)(OC)OC=C(Cl)Cl,inactive,3.8 µM (active)
O=S1OCC2C(CO1)C1(Cl)C(Cl)=C(Cl)C2(Cl)C1(Cl)Cl (stereo not drawn),,8.55 µM (active)
O=C(O)C(F)(F)C(F)(F)C(F)(F)C(F)(F)C(F)(F)C(F)(F)C(F)(F)F,inactive,
CC1(c2ccc(Oc3ccccc3)cc2)OC(=O)N(Nc2ccccc2)C1=O (stereo not drawn),,3.28 µM (active)
CNC(=O)CSP(=S)(OC)OC,,66.6 µM (active) and 24.2 µM (active)
CC1(C)C(C=C(Cl)Cl)C1C(=O)OC(C#N)c1ccc(F)c(Oc2ccccc2)c1 (stereo not drawn),inactive,42.3 µM (active)
CC(C)N(C(=O)COc1nnc(C(F)(F)F)s1)c1ccc(F)cc1,inactive,15 µM (active)
O=[N+]([O-])/N=C1\NCCN1Cc1ccc(Cl)nc1,inactive,
Oc1cc(Cl)ccc1Oc1ccc(Cl)cc1Cl,,6.58 µM (active)
CCC(C)(C)C(=O)OC1=C(c2ccc(Cl)cc2Cl)C(=O)OC12CCCCC2,inactive,
CC[C@H](C)[C@H]1O[C@]2(C=C[C@@H]1C)C[C@@H]1C[C@@H](C/C=C(\C)[C@@H](O[C@H]3C[C@H](OC)[C@@H](O[C@H]4C[C@H](OC)[C@@H](O)[C@H](C)O4)[C@H](C)O3)[C@@H](C)/C=C/C=C3\CO[C@@H]4[C@H](O)C(C)=C[C@@H](C(=O)O1)[C@]34O)O2 (tested in a mixture with another compound),,522 nM (active) and 0.537 nM (active)
ClC1C(Cl)C(Cl)C(Cl)C(Cl)C1Cl (stereo not drawn),inactive,
